Our source for the binding signal values is paper PMC5700166.

This assay deals with T1, GST-Ap-NF-kB RHD (Exaiptasia pallida (Aiptasia), UniProt A0A913YAJ5 2-422).
T1 sequence: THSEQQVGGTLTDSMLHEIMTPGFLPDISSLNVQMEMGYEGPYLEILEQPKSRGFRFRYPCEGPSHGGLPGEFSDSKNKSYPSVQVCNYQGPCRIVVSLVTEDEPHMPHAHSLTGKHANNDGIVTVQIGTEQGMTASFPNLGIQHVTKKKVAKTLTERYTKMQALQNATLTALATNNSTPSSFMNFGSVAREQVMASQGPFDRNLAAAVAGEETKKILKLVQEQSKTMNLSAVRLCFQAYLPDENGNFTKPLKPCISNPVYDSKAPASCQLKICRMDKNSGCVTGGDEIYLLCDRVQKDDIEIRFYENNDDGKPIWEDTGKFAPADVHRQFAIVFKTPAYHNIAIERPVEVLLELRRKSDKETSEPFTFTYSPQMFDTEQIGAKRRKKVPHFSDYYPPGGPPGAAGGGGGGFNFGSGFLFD
The assay can be described thus: protein-binding microarray (PBM); PBM: ~300 nM protein, 6 mM HEPES pH 7.8, 80 mM KCl, 0.5 mM EDTA, 0.5 mM EGTA, 6% glycerol, 35 ng/ul poly-dIdC, 1% milk, 1 h, room temperature; Ap Aiptasia and Nv Nematostella (sea anemones) / Co Capsaspora / Aq Amphimedon (sponge) / Dm Drosophila / Hu human; RHD is the Rel homology domain; high values mean tight binding. The note with it: dsDNA, one strand shown.
As to “CCGATTAACATCAGAAATACCCCTGATGTTAATCGGGTCTTGATTCGCTTGACGCTGCTG”, the binding signal came out at 6.58 z-score. For “CCGATTAACATCAAATCATTCCCTGATGTTAATCGGGTCTTGATTCGCTTGACGCTGCTG”, the binding signal is 1.6 z-score. The sequence “CCGATTAACATCAGAATTACCCCTGATGTTAATCGGGTCTTGATTCGCTTGACGCTGCTG” registered a binding signal of 4.43 z-score. Sequence “CCGATTAACATCAGGGGGGTTAATGATGTTAATCGGGTCTTGATTCGCTTGACGCTGCTG” had a binding signal of 4.64 z-score. With “CCGATTAACATCAAAATTCCCCCTGATGTTAATCGGGTCTTGATTCGCTTGACGCTGCTG”, the binding signal came out at 10.1 z-score. Regarding “CCGATTAACATCAATTCCCCTGATGATGTTAATCGGGTCTTGATTCGCTTGACGCTGCTG”, the binding signal was determined as 6.84 z-score. Turning to “CCGATTAACATCAGGGGAATACCTGATGTTAATCGGGTCTTGATTCGCTTGACGCTGCTG”, the binding signal was determined as 9.84 z-score. Regarding “CCGATTAACATCATTCCCGGGAATGATGTTAATCGGGTCTTGATTCGCTTGACGCTGCTG”, the binding signal was determined as 2.49 z-score.

In turn, “CCGATTAACATCACGAAATCCCCTGATGTTAATCGGGTCTTGATTCGCTTGACGCTGCTG” registered a binding signal of 8.93 z-score. Regarding “CCGATTAACATCAATCTTCCCCCTGATGTTAATCGGGTCTTGATTCGCTTGACGCTGCTG”, the binding signal came to 5.77 z-score. “CCGATTAACATCAGAGTTCCCCCTGATGTTAATCGGGTCTTGATTCGCTTGACGCTGCTG” showed a binding signal of 7.64 z-score. In turn, “CCGATTAACATCAGGGGATAACCTGATGTTAATCGGGTCTTGATTCGCTTGACGCTGCTG” registered a binding signal of 6.14 z-score. The figure for “CCGATTAACATCAGGGGATTCCATGATGTTAATCGGGTCTTGATTCGCTTGACGCTGCTG” is 9.19 z-score.

In the case of “CCGATTAACATCAAGGGGGATATTGATGTTAATCGGGTCTTGATTCGCTTGACGCTGCTG”, the binding signal turned out to be 5.89 z-score.
